Measured values reported in the supplement of paper PMC9694430.

Assays:
Assay in all cases: thermal shift delta Tm vs DMSO control; higher = stronger stabilization (binding)
Settings in all cases: 12.5 µM; protein concentration 2 µM
[1] = tested on: LOC_OS01G01410-cb001
Procedure, shortened: (§1)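 Purified, E. coli-expressed rice kinase domain constructs were tested by differential scanning fluorimetry in 96-well plates: 19.5 μl of 2 μM kinase in 100 mM potassium phosphate pH 7.5, 150 mM NaCl, 10% glycerol, 5 × SYPRO Orange, plus compound in DMSO. Fluorescence was read from 25°C to 95°C at 0.05°C/s. Melting temperatures came from Boltzmann fits, and the shift is the triplicate mean relative to protein with DMSO alone.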

[2] = tested on: LOC_OS01G02750-cb003
Procedure, shortened: as §1

[3] = tested on: LOC_OS01G10900-cb004
Procedure, shortened: as §1

[4] = tested on: LOC_OS01G13800-cb001
Procedure, shortened: as §1

[5] = tested on: LOC_OS01G14860-cb001
Procedure, shortened: as §1

[6] = tested on: LOC_OS01G21960-cb002
Procedure, shortened: as §1

[7] = tested on: LOC_OS01G39600-cb002
Procedure, shortened: as §1

[8] = tested on: LOC_OS01G48390-cb002
Procedure, shortened: as §1

[9] = tested on: LOC_OS01G51400-cb002
Procedure, shortened: as §1

[10] = tested on: T1, LOC_OS01G52050-cb004
T1 sequence (whole entry): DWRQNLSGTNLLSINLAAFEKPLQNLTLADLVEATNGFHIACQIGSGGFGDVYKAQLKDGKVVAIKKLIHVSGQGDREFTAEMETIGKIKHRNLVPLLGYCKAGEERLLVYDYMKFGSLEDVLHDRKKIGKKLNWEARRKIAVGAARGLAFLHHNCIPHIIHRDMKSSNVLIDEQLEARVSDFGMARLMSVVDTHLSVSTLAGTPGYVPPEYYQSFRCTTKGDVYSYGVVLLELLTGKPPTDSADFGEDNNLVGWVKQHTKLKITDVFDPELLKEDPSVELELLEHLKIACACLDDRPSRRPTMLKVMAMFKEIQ
Procedure, shortened: as §1

[11] = tested on: LOC_OS01G57100-cb003
Procedure, shortened: as §1

[12] = tested on: LOC_OS01G60330-cb001
Procedure, shortened: as §1

[13] = tested on: LOC_OS01G60700-cb002
Procedure, shortened: as §1

[14] = tested on: LOC_OS01G63280-cb003
Procedure, shortened: as §1

[15] = tested on: LOC_OS01G67340-cb003
Procedure, shortened: as §1

[16] = tested on: LOC_OS01G70970-cb002
Procedure, shortened: as §1

[17] = tested on: LOC_OS02G07810-cb001
Procedure, shortened: as §1

[18] = tested on: LOC_OS02G08530-cb003
Procedure, shortened: as §1

[19] = tested on: LOC_OS02G14120-cb001
Procedure, shortened: as §1

[20] = tested on: LOC_OS02G17970-cb001
Procedure, shortened: as §1

| SMILES | thermal shift delta Tm [1] [°C] | thermal shift delta Tm [2] [°C] | thermal shift delta Tm [3] [°C] | thermal shift delta Tm [4] [°C] | thermal shift delta Tm [5] [°C] | thermal shift delta Tm [6] [°C] | thermal shift delta Tm [7] [°C] | thermal shift delta Tm [8] [°C] | thermal shift delta Tm [9] [°C] | thermal shift delta Tm [10] [°C] | thermal shift delta Tm [11] [°C] | thermal shift delta Tm [12] [°C] | thermal shift delta Tm [13] [°C] | thermal shift delta Tm [14] [°C] | thermal shift delta Tm [15] [°C] | thermal shift delta Tm [16] [°C] | thermal shift delta Tm [17] [°C] | thermal shift delta Tm [18] [°C] | thermal shift delta Tm [19] [°C] | thermal shift delta Tm [20] [°C] |
| --- | --- | --- | --- | --- | --- | --- | --- | --- | --- | --- | --- | --- | --- | --- | --- | --- | --- | --- | --- | --- |
| Cc1ccc2nc(NCCN)c3ncc(C)n3c2c1 | 0.42 | 0.41 | 1.16 | 0.4 | 0.19 | 0.57 | -0.24 | 1.79 | 0.09 | 0.5 | 0.95 | 0.28 | 0.64 | 0.27 | 0.55 | 0.33 | 0.4 | 0.92 | 0.86 | 0.51 |
| C=CC(=O)N1CCC[C@@H](n2nc(-c3ccc(Oc4ccccc4)cc3)c3c(N)ncnc32)C1 | 0.18 | 0.65 | 0.59 | 0.2 | 0 | 0.24 | 0.74 | 0.52 | 0.21 | 0.5 | 1.42 | 1.09 | 0.54 | 3.76 | -0.23 | 1.12 | 0.96 | 1.16 | 0.34 | 0.6 |
| NC1(Cc2ccc(Cl)cc2)CCN(c2ncnc3[nH]ccc23)CC1 | 0.45 | 0.58 | -0.03 | 0.07 | 1.34 | 0.89 | 0.46 | 3.31 | 0.45 | 0.94 | 2.25 | 2.06 | 0.71 | 0.51 | 0.58 | 0.53 | 0.47 | 1.24 | 1.88 | 0.79 |
| COc1ccc(-c2ccc3c(N4CCOC[C@@H]4C)nc(N4CCOC[C@@H]4C)nc3n2)cc1CO | 0.54 | 0.23 | 0.08 | 0.21 | 0 | -0.12 | -0.26 | 0.01 | -0.16 | 0.06 | 0.87 | 0.93 | 0.64 | -0.13 | -0.69 | 0.1 | 0.28 | 0.31 | -1.22 | -0.06 |
| CS(=O)(=O)N1CCN(Cc2cc3nc(-c4cccc5[nH]ncc45)nc(N4CCOCC4)c3s2)CC1 [Pictilisib (GDC-0941)] | 1.2 | 0.47 | 0.85 | 0.43 | 1.21 | 0.24 | 0.57 | 2.14 | -0.08 | -0.11 | 0.25 | 2.44 | 0.85 | -0.25 | -0.42 | 0.62 | 0.7 | 1.22 | 0.32 | 0.17 |
| CNS(=O)(=O)Nc1nccc(Cc2c(C)c3ccc(Oc4ncccn4)cc3oc2=O)c1F | 0.15 | 1.63 | 0.11 | 0.82 | 0.18 | 0.68 | -0.07 | 0.47 | 0.47 | 0.66 | 1.4 | 0.33 | 1.34 | 0.93 | 0.24 | 0.04 | 1.08 | 0.58 | 0.9 | 1.23 |
| Cc1ccc(NC(=O)c2cccc(C(C)(C)C#N)c2)cc1Nc1ccc2ncn(C)c(=O)c2c1 | 0.91 | 0.97 | 0.69 | 0.2 | 0.47 | 0.52 | 0.04 | 1.13 | 0.61 | 0.4 | 2.69 | 0.66 | 1.2 | 3.69 | 0.79 | 0.4 | 1.74 | 0.95 | 1.71 | 1.2 |
| Nc1nc(N)c(N=O)c(OCC2CCCCC2)n1 | 0.83 | 0.95 | 0.44 | -0.3 | 1.5 | 1.67 | -1.66 | 0.08 | 0.44 | 1.13 | 1.14 | 2.6 | 1.46 | 0.91 | 0.46 | 1.27 | 0.51 | 0.99 | 2.99 | 0.61 |
| C[C@@H]1COC(Nc2ccc3ncnc(Nc4ccc(OCc5nccs5)c(Cl)c4)c3c2)=N1 [Varlitinib] | 2.18 | 0.28 | 0.95 | 0.39 | 1.1 | 2.04 | 0.66 | 1.02 | 0.22 | 0.92 | 1.92 | 1.09 | 1.53 | 1.44 | 0.64 | 0.88 | 0.94 | 0.76 | 0.74 | 1.04 |
| S=C(NCc1ccc2c(c1)OCO2)N1CCN(c2ncnc3c2oc2ccccc23)CC1 [Amuvatinib (MP-470)] | 0.66 | -0.56 | 0.77 | 1.03 | 0.42 | 0.46 | 0.21 | 0.88 | 0.31 | 1.3 | 1.62 | 1.4 | 1.01 | 0.5 | 0.84 | 0.42 | 1.04 | 1.09 | 0.42 | 1.14 |
| CCCCNc1ncc(C(=O)NCc2ccc(-n3ccnc3)cc2)c(NC2CCC(O)CC2)n1 (stereo not given) | 3.78 | 2.44 | 0.58 | -0.06 | 4.73 | 1.72 | 2.74 | 2.96 | 0.43 | 7.56 | 2 | 9.72 | 1.49 | 0.72 | 10.2 | 4.54 | 0.76 | 4.03 | 7.7 | 1.08 |
| COc1cc(OC)c(/C=C/S(=O)(=O)Cc2ccc(OC)c(NCC(=O)O)c2)c(OC)c1 | 0.51 | 1.22 | 0.58 | 0.83 | 0.27 | 0.96 | -0.03 | 0.33 | 0.1 | 0.51 | 0.72 | 0.72 | 1.27 | 0.67 | -0.23 | -0.1 | 1.48 | 0.79 | 0.49 | 0.94 |
